This is an account of results in the supplement of paper PMC13380429.

Experiment [1] relates to Vero E6 infected with SARS-CoV-2. Nature of the experiment: morphology score (similarity to uninfected cells); higher = more like uninfected cells. The settings on record: 24 h.
The test system is the same in experiment [2]. The experiment is described as follows: SARS-CoV-2 infection rate relative to infected DMSO; higher = more infection, active = 60 or less. The settings on record: 24 h.

For the compound `Clc1cccc(SC2CCNCC2)n1` [anpirtoline] (10 µM), the morphology score in experiment [1] was found to be 0.0464. Besides, in experiment [2], the SARS-CoV-2 infection rate was 106% (inactive).
Turning to `Cc1cc2c(cc1CC(=O)c1sccc1S(=O)(=O)Nc1onc(C)c1Cl)OCO2` [sitaxentan] (10 µM), in experiment [1], the morphology score was 0.015. The SARS-CoV-2 infection rate in experiment [2] was 101% (inactive).
`CC(=O)N(CC(O)CN(C(C)=O)c1c(I)c(C(=O)NCC(O)CO)c(I)c(C(=O)NCC(O)CO)c1I)c1c(I)c(C(=O)NCC(O)CO)c(I)c(C(=O)NCC(O)CO)c1I` (stereo not drawn) [iodixanol] (10 µM): the morphology score in experiment [1] is -0.0966. Besides, in experiment [2], the SARS-CoV-2 infection rate was 114% (inactive).
In experiment [1], `COc1cc(OC)c2c(=O)[nH]c(-c3cc(C)c(OCCO)c(C)c3)nc2c1` [apabetalone] (0.833333 µM) gave a morphology score of 0.0872. Moreover, the SARS-CoV-2 infection rate in experiment [2] was 106% (inactive).
`CCN1CCN(C(=O)N[C@@H](C(=O)N[C@@H]2C(=O)N3[C@@H]2SC(C)(C)[C@@H]3C(=O)O)c2ccccc2)C(=O)C1=O` [piperacillin] (10 µM) yielded a morphology score in experiment [1] of 0.11. Also, the SARS-CoV-2 infection rate in experiment [2] was 96% (inactive).
Consider `COc1cc(N2CCC(N3CCN(C)CC3)CC2)ccc1Nc1ncc(Cl)c(Nc2ccccc2S(=O)(=O)C(C)C)n1` (0.833333 µM), for which the morphology score in experiment [1] is 0.115. In experiment [2], the SARS-CoV-2 infection rate was 102% (inactive).
Compound `CN(C)C(=S)SC(=S)N(C)C` [tetramethylthiuram-monosulfide] (10 µM) returned a morphology score in experiment [1] of -0.225. The SARS-CoV-2 infection rate in experiment [2] is 116% (inactive).
In the case of `CC(C)(C)NC(=O)N[C@H](C(=O)N1C[C@H]2[C@@H]([C@H]1C(=O)NC(CC1CCC1)C(=O)C(N)=O)C2(C)C)C(C)(C)C` (stereo partly drawn) [boceprevir] (10 µM), the morphology score in experiment [1] stood at 0.133. In addition, the SARS-CoV-2 infection rate in experiment [2] is 113% (inactive).
For the compound `CCN(CC)C(=O)/C(C#N)=C/c1cc(O)c(O)c([N+](=O)[O-])c1` [entacapone] (10 µM), the morphology score in experiment [1] is 0.149. For the same compound, the SARS-CoV-2 infection rate in experiment [2] was 102% (inactive).
